# Measurements from PubChem BioAssay (NCI).
# The panel holds about 83,000 compounds, 20% with a hit somewhere; the sample as a whole holds those more often.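 The test compound was applied at a single concentration to cells in 96-well plates for 48 hours, and percent growth was recorded.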 Unmarked numbers belong to inactive results. Activity calls are given as the source filed them. The calls were made as follows: active = growth percent below 10; inactive = the rest.
# Test system: NCI-H522 lung
# Test: NCI-60 one-dose screen, 48 h (100 = growth as untreated, 0 = no growth, -100 = all killed)
# Details: 10 µM unless noted
row,SMILES,growth
1,CC1=CC(=O)C(C(C)=Nc2ccccc2Cl)C(=O)O1 (stereo not drawn),121%
2,O=[P@@]1(c2ccccc2)O[C@H](COCc2ccccc2)[C@@H](OCc2ccccc2)[C@H](OCc2ccccc2)[C@H]1NCc1ccccc1,20.5%
3,COc1ccc(-c2noc(N)c2-c2cc(OC)c3c(c2)OCO3)cc1,-23.4% (active)
4,CN(C)c1nc(-c2ccco2)n2nc(-c3ccco3)cc2n1,94.8%
5,COc1cccc(C2C(C#N)=C(N)Oc3cc(OC)ccc32)c1 (stereo not drawn),-38.4% (active)
6,c1cnc2ccc3ncccc3c2c1,84.6%
7,O=C(c1ccccc1)c1ccco1,89.3%
8,CCOC(=O)C1=NN(c2ccc(Cl)cc2)C2C3N(c4ccc(Cl)cc4)N=C(C(=O)OCC)N3c3ccccc3N12 (stereo not drawn),88.7%
9,Cc1cc(NC(=O)c2ccc(N)cc2)ccc1N=Nc1ccc2c(O)c(N=Nc3ccc(Cl)c(S(=O)(=O)O)c3)c(S(=O)(=O)O)cc2c1,78.6%
10,O=C(Nc1cccc(C(F)(F)F)c1)Nc1ccc(OCc2nnc(-c3ccc(Cl)cc3)o2)c(F)c1,64%
11,CCN1C(=O)c2ccc3c4c(ccc(c24)C1=O)C(=O)N(CCCNCc1ccccc1OC)C3=O,-87.1% (active)
12,C=C1c2c(C)nn(-c3ccc(C#CCOC4OC(CO)C(O)C(O)C4O)cc3)c2N(C)C23C[C@H]1C1(C)c4c(C)nn(-c5ccc(C#CCOC6OC(CO)C(O)C(O)C6O)cc5)c4N(C)C(C)(C[C@H]12)C3 (stereo partly drawn),-3.82% (active)
13,O=C(Nc1ccc(OCc2nnc(-c3ccccc3)o2)c(F)c1)Nc1ccc(Cl)c(C(F)(F)F)c1,13.9%
14,O=C(/C=C/c1ccccc1Cl)c1ccc(O)cc1,58.2%
15,O=C(Nc1ccncc1)C(=O)c1cn(S(=O)(=O)c2cccc(F)c2)c2ccccc12,-12.5% (active)
16,COc1cc(/C=C/C(=O)c2ccc(F)cc2)ccc1OCCCCCOc1cc2c(cc1OC)C(=O)N1CCCC1C=N2 (stereo not drawn),-59.9% (active)
17,O=C(/C=C/c1ccc(O)c(O)c1)N1CCN(c2ccc(Cl)cc2)CC1,-3.39% (active)
18,O=C(OCCBr)c1ccc(Cl)c([N+](=O)[O-])c1,8.61% (active)
19,COc1ccc2c(c1)/C(=C\c1c[nH]c3ccc(F)cc13)C(=O)N2,80%
20,Cc1cc(C(=O)O)c(C)cc1C(=O)O,96.5%
21,O=C1/C(=N/O)CCc2ccccc21,94%

# Test system: A549/ATCC NSCLC
# Test: as above
# Details: 10 µM unless noted
row,SMILES,growth
1,Fc1ccc(-c2nnc(-c3c(-c4ccc(F)cc4)nc4ncccn34)o2)cc1,96%
2,S=c1[nH]nc2sc3ccccc3n12,108%
3,Clc1ccc2nc(Cl)c3ccccc3c2c1,28.7%
4,CCOC(Cc1c(N)[nH]c(=S)[nH]c1=O)OCC,104%
5,COc1ccc(-c2nnc(COc3ccc(NC(=O)Nc4cc(C(F)(F)F)cc(C(F)(F)F)c4)cc3F)o2)cc1,3.87% (active)
6,Clc1cccc(Cc2cn3cc(-c4ccccc4)nc3s2)c1,37.5%
7,ClC1=C(Cl)C(Cl)=C(Cl)C1=C/C=C/c1ccccc1,-58% (active)
8,O=[N+]([O-])c1cnc(Sc2ccncn2)c([N+](=O)[O-])c1,97.6%
9,O=C(N1CCC(CN=c2cc3n(-c4ccc(Cl)cc4)c4ccccc4nc-3cc2Nc2ccc(Cl)cc2)CC1)N1CC1,-89.4% (active)
10,COc1cc(/C=C2\CCC/C(=C\c3ccc(OCC4CO4)c(OC)c3)C2=O)ccc1OCC1CO1 (stereo not drawn),21.3%
11,COc1ccc(-n2nnc(C(=O)O)c2-c2cc(OC)c(OC)c(OC)c2)cc1,100%
12,Nc1nc(N)c([N+](=O)[O-])c(=O)[nH]1,97.8%
13,Oc1[nH]c2ccccc2c1/C=c1/ccc2c(c1)N=C(c1cc(F)cc(F)c1)N=2,66.5%
14,O=c1ccn(C2CCCO2)c(=O)[nH]1 (stereo not drawn),95.3%
15,COc1ccc2nc3cc(Cl)ccc3c(Nc3cc(C(C)C)c(O)cc3C)c2c1,14.5%
16,COc1ccc(-c2cnnn2-c2cc(OC)c3c(c2)OCO3)cc1,18.3%
17,CC1=CC(=O)C(C(C)=Nc2ccccc2Cl)C(=O)O1 (stereo not drawn),116%
18,O=[P@@]1(c2ccccc2)O[C@H](COCc2ccccc2)[C@@H](OCc2ccccc2)[C@H](OCc2ccccc2)[C@H]1NCc1ccccc1,13.3%
19,COc1ccc(-c2noc(N)c2-c2cc(OC)c3c(c2)OCO3)cc1,29.2%

row,SMILES,growth
1,CN(C)c1nc(-c2ccco2)n2nc(-c3ccco3)cc2n1,92.9%
2,COc1cccc(C2C(C#N)=C(N)Oc3cc(OC)ccc32)c1 (stereo not drawn),15.6%
3,c1cnc2ccc3ncccc3c2c1,90.2%
4,O=C(c1ccccc1)c1ccco1,97%
5,CCOC(=O)C1=NN(c2ccc(Cl)cc2)C2C3N(c4ccc(Cl)cc4)N=C(C(=O)OCC)N3c3ccccc3N12 (stereo not drawn),99%
6,Cc1cc(NC(=O)c2ccc(N)cc2)ccc1N=Nc1ccc2c(O)c(N=Nc3ccc(Cl)c(S(=O)(=O)O)c3)c(S(=O)(=O)O)cc2c1,60.5%
7,O=C(Nc1cccc(C(F)(F)F)c1)Nc1ccc(OCc2nnc(-c3ccc(Cl)cc3)o2)c(F)c1,50%
8,CCN1C(=O)c2ccc3c4c(ccc(c24)C1=O)C(=O)N(CCCNCc1ccccc1OC)C3=O,-58.1% (active)
9,C=C1c2c(C)nn(-c3ccc(C#CCOC4OC(CO)C(O)C(O)C4O)cc3)c2N(C)C23C[C@H]1C1(C)c4c(C)nn(-c5ccc(C#CCOC6OC(CO)C(O)C(O)C6O)cc5)c4N(C)C(C)(C[C@H]12)C3 (stereo partly drawn),24.9%
10,O=C(Nc1ccc(OCc2nnc(-c3ccccc3)o2)c(F)c1)Nc1ccc(Cl)c(C(F)(F)F)c1,11.6%
11,O=C(/C=C/c1ccccc1Cl)c1ccc(O)cc1,41.8%
12,O=C(Nc1ccncc1)C(=O)c1cn(S(=O)(=O)c2cccc(F)c2)c2ccccc12,67.3%
13,COc1cc(/C=C/C(=O)c2ccc(F)cc2)ccc1OCCCCCOc1cc2c(cc1OC)C(=O)N1CCCC1C=N2 (stereo not drawn),4.95% (active)
14,O=C(/C=C/c1ccc(O)c(O)c1)N1CCN(c2ccc(Cl)cc2)CC1,61.2%
15,O=C(OCCBr)c1ccc(Cl)c([N+](=O)[O-])c1,104%
16,COc1ccc2c(c1)/C(=C\c1c[nH]c3ccc(F)cc13)C(=O)N2,70%
17,Cc1cc(C(=O)O)c(C)cc1C(=O)O,103%
18,O=C1/C(=N/O)CCc2ccccc21,103%
